PI5P4Ka inh – inhibitors of human PI5P4K alpha. PI5P4Kalpha enzyme, ADP-Glo luminescence, 60 min; active compounds read low. max response, %. 330,000 tested, 1.2% active. AID 652105; active = max response of -50% or lower; inconclusive = between -30% and -50%; inactive = -30% or higher; note: value at the top dose of about 77 µM; % is set by controls: 0 for no effect and ±100 for the full control effect
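Enzyme plus substrate dispensed, test compounds pinned in, then ATP (5 microM final) added. After 60 min at RT, ADP-Glo reagent 1 for 45 min and reagent 2 for 30 min preceded luminescence imaging.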
PLK1 PBD inh – inhibitors of human PLK1 polo-box domain binding; Plk1 PBD binding of FITC phosphopeptide, fluorescence polarization; Potency, µM, inactives show max response, negative = inhibition, most hits filed as inhibitors; 360,000 tested, 2.8% active; note: potency is the fitted concentration of half-maximal effect; series mostly up to about 57 µM; % is set by controls: 0 for no effect and ±100 for the full control effect; nearly all actives have a fitted effect of over 65% in size
KAT2A inh – inhibitors of human GCN5L2 histone acetyltransferase. Q92830. GCN5L2 HAT assay, ThioGlo1 CoA-SH fluorescence. Potency, µM (titrated, usually from 58.9 µM), inactives show top-dose activity change, negative = inhibition, most hits filed as inhibitors. 390,000 tested, 0.21% active; note: potency is the fitted concentration of half-maximal effect; % is set by controls: 0 for no effect and ±100 for the full control effect
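Enzyme at 20nM final was mixed with library compounds for 15 min at room temperature. Peptide H3(1-25) at 75uM, acetyl-CoA at 70uM and ThioGlo1 at 50uM were then added. Plates were read immediately and after 20 min (Ex340nm/Em540nm).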
Rango release inh – prevents RanGTP from dissociating the Rango-importin beta complex; Biochemical FRET Rango-importin beta, RanGTP-induced dissociation; 340,000 tested, 0.071% active; O95149+P62826; Potency, µM (top dose mostly 46.1 µM), without a hit: top-dose activity change, negative = inhibition; AID 540253; calls by dose curve; note: potency is the fitted concentration of half-maximal effect; % of control where 0% means no effect; nearly all actives have a fitted effect of over 45% in size
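Compounds preincubate 5 min with complex of recombinant Rango and importin beta in PBS with 1 mM DTT. Ran (0.6 uM) loaded with 2 mM GTP plus 0.2 uM RCC1 starts dissociation; FRET is recorded 45 min later.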
Rango complex inh – Rango-importin beta binding inhibition; Potency, µM (series often up to 92.2 µM), for inactives: at the top dose inhibition of complex formation; 340,000 tested, 0.031% active; Q14974; AID 540263; Rango CFP/YFP FRET sensor + importin beta, 45 min; calls by dose curve;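 note: potency is the fitted concentration of half-maximal effect; 0% = DMSO wells and 100% = buffer wells lacking importin beta; nearly all actives have a fitted effect of over 15% in size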
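FRET biosensor Rango (snurportin 1 IBB between N-terminal EYFP and C-terminal Cerulean), 50 nM in PBS/1 mM DTT/0.02% Tween-20/0.1% BSA, preincubated 5 min RT with compound; 0.125 microM importin beta added, 45 min RT, CFP/YFP FRET ratio read.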
VDR inhibitor – vitamin D3 receptor (human) inhibition; P11473; VDR-SRC2-3 peptide fluorescence polarization, 2 h; Potency, µM, for inactives: max response, negative = inhibition, most hits filed as inhibitors; 400,000 tested, 0.93% active; AID 504847; note: potency is the fitted concentration of half-maximal effect; % is set by controls: 0 for no effect and ±100 for the full control effect
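Compounds are added to VDR with labelled SRC2-3 coactivator peptide and held 2 h at room temperature. Inhibition of the VDR–peptide interaction is then read as a change in fluorescence polarization.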
* hit, by the source's call. An excerpt weighted towards active compounds, which were near 3.6% of everything screened. Unless noted, calls come from the whole dose curve; as a rule, active = well fitted curve in the direction sought with a large enough effect; inconclusive = small, poorly fitted or top-dose-only effect, or another doubt; inactive = no such curve, though single readings can be large; an effect the other way counts as inactive or inconclusive.

For Cc1ccc(N(C)S(=O)(=O)c2nnc(NC(=O)C3CCCCC3)s2)cc1 the results were KAT2A inh -0.3% and VDR inhibitor 7.4%.
COc1ccc(S(=O)(=O)Oc2ccc3ccccc3c2)cc1 was read as PI5P4Ka inh -9.8, PLK1 PBD inh -3.7%, KAT2A inh -3.3%, Rango release inh -0.3%, Rango complex inh -3.5% and VDR inhibitor -4.8%.
Cc1cc(OCc2cc(C(=O)N(C)CC3CCOCC3)no2)cc(C)c1Cl was read as PI5P4Ka inh -6.6, PLK1 PBD inh 26.7µM*, KAT2A inh -8.2%, Rango release inh 0.0%, Rango complex inh inconclusive and VDR inhibitor inconclusive.
CCCCSc1ncc(C(=O)OCC)c(N)n1 was read as PI5P4Ka inh -18.3, PLK1 PBD inh 9.47µM*, KAT2A inh -4.8%, Rango release inh -20.7%, Rango complex inh -0.5% and VDR inhibitor -24.9%.
`O=C(O)C1Nc2c(O)cccc2C2C=CCC12` (stereo not drawn) gave PI5P4Ka inh -81.3*, PLK1 PBD inh 26.7µM*, KAT2A inh -1.8%, Rango release inh -18.1%, Rango complex inh inconclusive and VDR inhibitor 14.0%.
Cc1cc(N2CCN(c3ccc(F)cc3)CC2)nc2cc(O)ccc12 was read as PI5P4Ka inh -6.6, PLK1 PBD inh 4.7%, KAT2A inh -9.0%, Rango release inh -13.7%, Rango complex inh inconclusive and VDR inhibitor 18.5%.
For Oc1cccc(/C=N/NC(=S)Nc2cccnc2)c1O the results were PI5P4Ka inh -66.2*, PLK1 PBD inh 0.0%, KAT2A inh -1.0%, Rango release inh -22.7%, Rango complex inh inconclusive and VDR inhibitor 0.4%.
`Cc1cc2nc3c(nc2cc1C)C(O)=C3O` gave PI5P4Ka inh -17.9, PLK1 PBD inh 8.44µM*, KAT2A inh 2.4%, Rango release inh inconclusive, Rango complex inh 0.8% and VDR inhibitor -19.5%.
For Cc1cc(C(=O)CN2C(=O)NC3(CCCCC3)C2=O)c(C)n1-c1ccc2c(c1)OCO2 the results were PI5P4Ka inh -17.1, PLK1 PBD inh 23.8µM*, KAT2A inh 0.6%, Rango release inh -6.2%, Rango complex inh 4.0% and VDR inhibitor inconclusive.
Screening COc1ccc(-n2nc3cc(C)c(N)c(Br)c3n2)cc1 returned PI5P4Ka inh -17.2, PLK1 PBD inh 3.77µM*, KAT2A inh -9.6%, Rango release inh -0.6%, Rango complex inh -1.9% and VDR inhibitor -0.9%.
`Cc1c(NC2=C(Cl)C(=O)N(c3ccccc3)C2=O)c(=O)n(-c2ccccc2)n1C` gave PLK1 PBD inh 26.7µM*, KAT2A inh -28.0%, Rango release inh 0.4%, Rango complex inh -1.1% and VDR inhibitor inconclusive.
CCN(C(=O)c1ccc2c(c1)N(Cc1cccc(Cl)c1)C(=O)c1ccccc1S2=O)c1ccccc1 (stereo not drawn) was read as KAT2A inh -4.7% and VDR inhibitor 4.4%.
CCc1c(C)nc2ncnn2c1N1CCC(C(=O)NCc2cccc(OC)c2)CC1 was read as PLK1 PBD inh 26.7µM*, KAT2A inh -4.9%, Rango release inh -5.4%, Rango complex inh 5.2% and VDR inhibitor inconclusive.
Screening Cc1nc2c3ccccc3nc(NNC(=O)CCC(=O)NCCC(C)C)n2n1 returned PI5P4Ka inh -2.0, PLK1 PBD inh -1.8%, KAT2A inh -4.5%, Rango release inh 7.7%, Rango complex inh -5.6% and VDR inhibitor -10.0%.
Cc1cn2c(=O)c(S(=O)(=O)Nc3ccc(OC(F)(F)F)cc3)c(C)nc2s1 was read as KAT2A inh -12.5% and VDR inhibitor -4.3%.
`O=P1(O)OP(=O)(O)OP(=O)(O)O1.[Al]` gave KAT2A inh 30.7% and VDR inhibitor 0.1%.

Compound activity from PubChem BioAssay.
